# Results filed as inconclusive are left out. A call without a number means that no potency is given here. Calls of active or inactive are those of the source. Calls come from the whole dose curve; as a rule, active = well fitted curve in the direction sought with a large enough effect; inconclusive = small, poorly fitted or top-dose-only effect, or another doubt; inactive = no such curve, though single readings can be large; an effect the other way counts as inactive or inconclusive.
# Assay: qHTS for Inhibitors of Plasmodium falciparum (DD2) proliferation (AID 504314);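 note: parasite DNA measured by SYBR Green fluorescence after red cell lysis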
# Conditions: P. falciparum Dd2 in erythrocytes, SYBR Green growth, 72 h; series mostly up to 1.12 µM
# Summary of the method: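 Infected RBCs, 0.3% parasitemia, 2.5% Hct; compound 72 h, 37C/5% CO2; lyse + SYBR Green I, RT overnight, dark; read ex485/em535; normalize to DMSO and artemisinin 0.29 uM.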
row,SMILES,Potency
1,CCN1C(=O)N[C@@H](CCc2ccccc2)C(C(C)=O)=C1C,inactive
2,COC(=O)CCCC1=CC2=C(c3ccccc3)C(=O)C(C)(OC(=O)C3CCCC3)C(=O)C2=CN1C(CO)CO (stereo not given),inactive
3,CCCCC1=CC2=CC(=O)C(C)(OC(=O)CC)C(=O)C2=CN1C(CO)CO (stereo not given),inactive
4,COC(=O)C1=C(C(=O)OC)[C@@H]2N(Cc3ccccc3)c3ccccc3[C@@]23C[C@@H](C(=O)OC)N(C(C)=O)C3=N1,inactive
5,CCN1C(=O)N[C@@H](c2ccco2)C(C(C)=O)=C1C,inactive
6,CCN(CC)CCCN1C=C2C(=O)C(C)(OC(=O)C3CCCC3)C(=O)C(c3ccccc3)=C2C=C1CCCC(=O)OC (stereo not given),inactive
7,COCC(=O)N1CCc2nc(-c3ccc(OC)cc3C)c3c(c2C1)CO[C@@H](c1ccccc1)C3,inactive
8,CC(=O)C1=C(C)N(Cc2ccccc2)C(=O)N[C@H]1c1cccc(F)c1,inactive
9,CC[C@@H](C)CN1C(=O)N[C@@H](c2ccccc2)C(C(=O)OC)=C1C,inactive
10,CCCCC1=CC2=CC(=O)C(C)(OC(=O)CC)C(=O)C2=CN1c1cccc(C#N)c1 (stereo not given),inactive
11,COCCN1C(=O)N[C@@H](c2cccc(F)c2)C(C(C)=O)=C1C,inactive
12,C[C@H]1Cc2c(-c3ccccc3)nc3c(c2CO1)CN(C(=O)C1CCCCC1)CC3,inactive
13,COC(=O)C1=C(C)N(Cc2ccccc2)C(=S)NC1c1cccc(F)c1 (stereo not given),inactive
14,COC/C=C/C1=CC2=CC(=O)C(C)(OC(=O)c3cnc4ccccc4n3)C(=O)C2=CN1c1ccc(CO)cc1 (stereo not given),inactive
15,CCN1C(=O)N[C@H](c2ccccc2)C(C(C)=O)=C1C,inactive
16,CCN(CC)CCCN1C=C2C(=O)C(C)(OC(=O)CCC(=O)OC)C(=O)C=C2C=C1C1CC1 (stereo not given),inactive
17,CCOC(=O)CN1C(=O)N[C@@H](c2ccco2)C(C(C)=O)=C1C,inactive
18,CCCCC1=CC2=CC(=O)C(C)(OC(=O)CC)C(=O)C2=CN1Cc1ccc(OC)cc1 (stereo not given),inactive
19,COC(=O)C1=C(C)N(CC2CC2)C(=O)N[C@H]1c1ccccc1,inactive
20,CCCCc1nc2c(c3c1C[C@H](C)OC3)CN(S(=O)(=O)c1ccc(C#N)cc1)CC2,inactive

row,SMILES,Potency
1,CC(=O)[C@@H]1[C@@H](C)N(Cc2ccccc2)C(=O)N[C@H]1c1cccc(C(F)(F)F)c1,inactive
2,COC(=O)C1=C(C(=O)OC)[C@@H]2Nc3ccccc3[C@@]23C[C@@H](C(=O)OC)N(C(=O)NC2CCCC2)C3=N1,inactive
3,C=CCN1C=C2C(=O)C(C)(OC(=O)CCC(=O)OC)C(=O)C=C2C=C1C1CC1 (stereo not given),inactive
4,COC(=O)CCC(=O)OC1(C)C(=O)C2=CN(CCc3ccccn3)C(c3ccc(OC)cc3)=CC2=C(Br)C1=O (stereo not given),inactive
5,COC(=O)N[C@@H](c1cccc(C)c1)[C@]1(C(C)=O)CCCC1=O,inactive
6,CCOC(=O)CN1C(=O)N[C@@H](c2cccc(F)c2)C(C(C)=O)=C1C,inactive
7,CC1(OC(=O)C2CCCC2)C(=O)C=C2C=C(c3ccsc3)N(CCCCO)C=C2C1=O (stereo not given),inactive
8,COC(=O)CC1c2ccccc2C=C(C)N1C(=O)OC (stereo not given),inactive
9,COC[C@@H](O)[C@@H](OC)[C@H](OC)[C@H](Cc1c(OC)cc(OC)cc1OC)OC,inactive
10,COc1ccc(-c2nc3c(c4c2C[C@H](c2ccccc2)OC4)CN(C(=O)NCCc2c[nH]c4ccccc24)CC3)c(C)c1,inactive
11,CC(C)CN1C=C2C(=O)C(C)(OC(=O)C3CCCC3)C(=O)C=C2C=C1c1ccsc1 (stereo not given),inactive
12,CCOC(=O)NN=C1C[C@@H](O)[C@@H](O)[C@@H]2[C@H]3C(=O)N([C@@H](C)c4ccccc4)C(=O)[C@@H]3CC[C@@H]12,inactive
13,C[C@H]1Cc2c(COc3ccccc3)nc3c(c2CO1)CN(C(=O)Nc1cccc(C#N)c1)CC3,inactive
14,CCOC(=O)CN1C(=O)N[C@@H](c2cccc(F)c2)C(C(=O)OC)=C1C,inactive
15,CCO[C@H](c1cc(OC)cc([N+](=O)[O-])c1OC)[C@H](C)C=CCC(=O)OC,inactive
16,COC(=O)C1=C(C(=O)OC)[C@@H]2N(C)c3ccccc3[C@@]23C[C@@H](C(=O)OC)N=C3N1,inactive
17,COC(=O)C1=C(C(=O)OC)[C@@H]2Nc3ccccc3[C@@]23C[C@@H](C(=O)OC)N(C(C)=O)C3=N1,inactive
18,COc1ccc(C2=CC3=C(Br)C(=O)C(C)(OC(=O)c4ccco4)C(=O)C3=CO2)cc1 (stereo not given),inactive
19,CCCCc1nc2c(c3c1C[C@H](C)OC3)CN(C(=O)COC)CC2,inactive
20,COC/C=C/C1=CC2=CC(=O)C(C)(OC(=O)c3cnc4ccccc4n3)C(=O)C2=CN1CCN1CCOCC1 (stereo not given),inactive

# Assay: qHTS for Inhibitors of Plasmodium falciparum (GB4) proliferation (AID 504315); note: nearly all actives have a fitted effect of over 50% in size
# Conditions: P. falciparum GB4 in erythrocytes, SYBR Green DNA, 72 h; series mostly up to 6.7 µM
# Summary of the method: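 Erythrocytes infected with P. falciparum line (0.3% parasitemia, 2.5% hematocrit final) incubated with compounds 72 h at 37 °C, 5% CO2; SYBR Green lysis buffer added, fluorescence read next day. Normalized to 0.29 uM artemisinin and DMSO.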
row,SMILES,Potency
1,CCN1C(=O)N[C@@H](CCc2ccccc2)C(C(C)=O)=C1C,inactive
2,COC(=O)CCCC1=CC2=C(c3ccccc3)C(=O)C(C)(OC(=O)C3CCCC3)C(=O)C2=CN1C(CO)CO (stereo not given),inactive
3,CCCCC1=CC2=CC(=O)C(C)(OC(=O)CC)C(=O)C2=CN1C(CO)CO (stereo not given),inactive
4,COC(=O)C1=C(C(=O)OC)[C@@H]2N(Cc3ccccc3)c3ccccc3[C@@]23C[C@@H](C(=O)OC)N(C(C)=O)C3=N1,inactive
5,CCN1C(=O)N[C@@H](c2ccco2)C(C(C)=O)=C1C,inactive
6,CCN(CC)CCCN1C=C2C(=O)C(C)(OC(=O)C3CCCC3)C(=O)C(c3ccccc3)=C2C=C1CCCC(=O)OC (stereo not given),inactive
7,COCC(=O)N1CCc2nc(-c3ccc(OC)cc3C)c3c(c2C1)CO[C@@H](c1ccccc1)C3,inactive
8,CC(=O)C1=C(C)N(Cc2ccccc2)C(=O)N[C@H]1c1cccc(F)c1,inactive
9,CC[C@@H](C)CN1C(=O)N[C@@H](c2ccccc2)C(C(=O)OC)=C1C,inactive
10,CCCCC1=CC2=CC(=O)C(C)(OC(=O)CC)C(=O)C2=CN1c1cccc(C#N)c1 (stereo not given),inactive
11,COCCN1C(=O)N[C@@H](c2cccc(F)c2)C(C(C)=O)=C1C,inactive
12,C[C@H]1Cc2c(-c3ccccc3)nc3c(c2CO1)CN(C(=O)C1CCCCC1)CC3,inactive
13,COC(=O)C1=C(C)N(Cc2ccccc2)C(=S)NC1c1cccc(F)c1 (stereo not given),inactive
14,COC/C=C/C1=CC2=CC(=O)C(C)(OC(=O)c3cnc4ccccc4n3)C(=O)C2=CN1c1ccc(CO)cc1 (stereo not given),inactive
15,CCN1C(=O)N[C@H](c2ccccc2)C(C(C)=O)=C1C,inactive
16,CCN(CC)CCCN1C=C2C(=O)C(C)(OC(=O)CCC(=O)OC)C(=O)C=C2C=C1C1CC1 (stereo not given),inactive
17,CCOC(=O)CN1C(=O)N[C@@H](c2ccco2)C(C(C)=O)=C1C,inactive
18,CCCCC1=CC2=CC(=O)C(C)(OC(=O)CC)C(=O)C2=CN1Cc1ccc(OC)cc1 (stereo not given),inactive
19,COC(=O)C1=C(C)N(CC2CC2)C(=O)N[C@H]1c1ccccc1,inactive
20,CCCCc1nc2c(c3c1C[C@H](C)OC3)CN(S(=O)(=O)c1ccc(C#N)cc1)CC2,inactive

row,SMILES,Potency
1,CC(=O)[C@@H]1[C@@H](C)N(Cc2ccccc2)C(=O)N[C@H]1c1cccc(C(F)(F)F)c1,inactive
2,COC(=O)C1=C(C(=O)OC)[C@@H]2Nc3ccccc3[C@@]23C[C@@H](C(=O)OC)N(C(=O)NC2CCCC2)C3=N1,inactive
3,C=CCN1C=C2C(=O)C(C)(OC(=O)CCC(=O)OC)C(=O)C=C2C=C1C1CC1 (stereo not given),inactive
4,COC(=O)CCC(=O)OC1(C)C(=O)C2=CN(CCc3ccccn3)C(c3ccc(OC)cc3)=CC2=C(Br)C1=O (stereo not given),inactive
5,COC(=O)N[C@@H](c1cccc(C)c1)[C@]1(C(C)=O)CCCC1=O,inactive
6,CCOC(=O)CN1C(=O)N[C@@H](c2cccc(F)c2)C(C(C)=O)=C1C,inactive
7,CC1(OC(=O)C2CCCC2)C(=O)C=C2C=C(c3ccsc3)N(CCCCO)C=C2C1=O (stereo not given),inactive
8,COC(=O)CC1c2ccccc2C=C(C)N1C(=O)OC (stereo not given),inactive
9,COC[C@@H](O)[C@@H](OC)[C@H](OC)[C@H](Cc1c(OC)cc(OC)cc1OC)OC,inactive
10,COc1ccc(-c2nc3c(c4c2C[C@H](c2ccccc2)OC4)CN(C(=O)NCCc2c[nH]c4ccccc24)CC3)c(C)c1,inactive
11,CC(C)CN1C=C2C(=O)C(C)(OC(=O)C3CCCC3)C(=O)C=C2C=C1c1ccsc1 (stereo not given),inactive
12,CCOC(=O)NN=C1C[C@@H](O)[C@@H](O)[C@@H]2[C@H]3C(=O)N([C@@H](C)c4ccccc4)C(=O)[C@@H]3CC[C@@H]12,inactive
13,C[C@H]1Cc2c(COc3ccccc3)nc3c(c2CO1)CN(C(=O)Nc1cccc(C#N)c1)CC3,inactive
14,CCOC(=O)CN1C(=O)N[C@@H](c2cccc(F)c2)C(C(=O)OC)=C1C,inactive
15,CCO[C@H](c1cc(OC)cc([N+](=O)[O-])c1OC)[C@H](C)C=CCC(=O)OC,inactive
16,COC(=O)C1=C(C(=O)OC)[C@@H]2N(C)c3ccccc3[C@@]23C[C@@H](C(=O)OC)N=C3N1,inactive
17,COC(=O)C1=C(C(=O)OC)[C@@H]2Nc3ccccc3[C@@]23C[C@@H](C(=O)OC)N(C(C)=O)C3=N1,inactive
18,COc1ccc(C2=CC3=C(Br)C(=O)C(C)(OC(=O)c4ccco4)C(=O)C3=CO2)cc1 (stereo not given),inactive
19,CCCCc1nc2c(c3c1C[C@H](C)OC3)CN(C(=O)COC)CC2,inactive
20,COC/C=C/C1=CC2=CC(=O)C(C)(OC(=O)c3cnc4ccccc4n3)C(=O)C2=CN1CCN1CCOCC1 (stereo not given),inactive
